Laboratory results taken from PubChem BioAssay (Tox21).
Records with an inconclusive call do not appear. Unmarked numbers belong to inactive results. The source made the active and inactive calls. Calls come from the whole dose curve; as a rule, active = well fitted cell-killing curve with a large enough effect in the repeat runs; inconclusive = weak or mixed curves, or effect the other way; inactive = no such curve, though single readings can be large or run the other way.

Assay: qHTS assay to identify small molecule antagonists of the vitamin D receptor (VDR) signaling pathway - cell viability counter screen (AID 743225); note: nearly all actives have a fitted effect of over 50% in size
Details: VDR-bla HEK293T viability, CellTiter-Glo luminescence, 16 h; series mostly up to 61 µM; viability change, negative = cytotoxic: at the top concentration
Description: U.S. Tox21 Program National Center for Advancing Translational Sciences [NCATS] NIH Chemical Genomics Center [NCGC] U.S. Environmental Protection Agency [EPA] National Institutes of Environmental Health Sciences [NIEHS] National Toxicology Program [NTP] U.S. Food and Drug Administration [FDA] Tox21 Assay Overview: The vitamin D receptor (VDR), a member of nuclear hormone receptor superfamily, plays a critical role in calcium homeostasis and bone metabolism. It is also involved in cell differentiation and growth, and thrombogenicity. To identify the compounds that inhibit VDR signaling, the VDR-UAS-bla HEK 293T cell line (Invitrogen, Carlsbad, CA, USA) containing a beta-lactamase reporter gene under the control of an upstream activator sequence (UAS) was used to screen the Tox21 10K compound library. The cytotoxicity of the Tox21 compound library against the VDR-bla cell line was tested in parallel by measuring the cell viability using CellTiter-Glo assay (Promega, Madison, WI) in the same wells.
Tox21 Assay Protocol Summary: VDR-bla cells were dispensed at 2,000 cells/5 uL of assay medium per well into black wall/clear-bottom 1536-well plates using a Multidrop Combi (Thermo Fisher Scientific, Waltham, MA) dispenser. After the assay plates were incubated at a 37C and 5% CO2 for 4 h, 23 nL of compounds dissolved in DMSO, positive controls or DMSO only was transferred to the assay plate by a Pintool station (Kalypsys, San Diego, CA), followed by addition of 1 uL of 1-alpha, 25-Dihydroxy Vitamin D3 (3 nM, final concentration in the wells) using a Bioraptr Flying Reagent Dispenser (FRD) workstation (Beckman Coulter, Indianapolis, IN). The plates were incubated at 37C and 5% CO2 for 16 h, and then 1 uL of LiveBLAzerTM B/G FRET substrate was added using a Bioraptr FRD. The plates were incubated at room temperature for 2 h and fluorescence intensity was measured by an Envision plate reader (PerkinElmer, Shelton, CT). For cell viability readout that measures cytotoxicity, 3 ul/well of CellTiter-Glo reagent was added into the assay plates using a Bioraptr FRD. After 30 min incubation at room temperature, the luminescence intensity in the plates was measured using a ViewLux plate reader (PerkinElmer).
% is set by controls: 0 for no effect and ±100 for the full control effect; potency is the fitted concentration of half-maximal effect.

Q: With `O=C(O)C[C@H](NC(=O)OCc1ccccc1)C(=O)O` as the compound, how does the “viability change, negative = cytotoxic” value read?
A: The value was 1.89%.

Q: With `COc1cc(N)c(Cl)cc1C(=O)NC1CCN(CCCOc2ccc(F)cc2)CC1OC` (stereo not given) as the compound, how does the “viability change, negative = cytotoxic” value read?
A: The value was -16.3%.

Q: For `Nc1ccc(N=Nc2ccccc2)c(N)c1`, which “viability change, negative = cytotoxic” value is on record?
A: Its value is -5.92%.

Q: With `CCCCCCCCOc1ccc(C(=O)O)cc1` as the compound, how does the “viability change, negative = cytotoxic” value read?
A: Its value is -8.09%.

Q: Which “viability change, negative = cytotoxic” value does the source give for `CC(O)c1ccccc1` (stereo not given) here?
A: The value was -6.8% [at 78.8 µM].

Q: Which “viability change, negative = cytotoxic” value does the source give for `O[C@@H]1CO[C@H]2[C@@H]1OC[C@@H]2O` here?
A: The value was 3.86%.

Q: Which “viability change, negative = cytotoxic” value does the source give for `O=C(O)c1ccc(OCCCOc2ccc(C(=O)O)cc2)cc1` here?
A: The value was 2.66%.

Q: With `OCCOCC#CCOCCO` as the compound, how does the “viability change, negative = cytotoxic” value read?
A: The value was 0.167%.

Q: Which “viability change, negative = cytotoxic” value does the source give for `CCOC(=O)c1ccc(OCCN2C[C@H](O)[C@@H](O)[C@H](O)[C@H]2CO)cc1` here?
A: The value was 1.85%.

Q: Which “viability change, negative = cytotoxic” value does the source give for `CCC(=O)C1CC(C(C)C)CC=C1C` (stereo not given) here?
A: The value was 0.904%.

Q: For `COC(=O)c1nc(Cl)c(Cl)nc1N`, which Potency is on record?
A: Its Potency is 23.9 µM (active).

Q: With `CCCCN1CCCC1C(=O)Nc1c(C)cc(C)cc1C` (stereo not given) as the compound, how does the “viability change, negative = cytotoxic” value read?
A: Its value is -14.3%.

Q: With `C=C(C)C(=O)OCCOCCOC(=O)C(=C)C` as the compound, how does the “viability change, negative = cytotoxic” value read?
A: The value was -1.21%.

Q: With `CCOc1ccc(Cc2nccc3cc(OCC)c(OCC)cc23)cc1OCC` as the compound, how does the “viability change, negative = cytotoxic” value read?
A: Its value is 2.5%.

Q: With `CC(C)Nc1cccnc1N1CCN(C(=O)c2cc3cc(NS(C)(=O)=O)ccc3[nH]2)CC1` as the compound, how does the “viability change, negative = cytotoxic” value read?
A: The value was -4.79%.

Q: For `C[C@]1(Cn2ccnn2)[C@H](C(=O)O)N2C(=O)C[C@H]2S1(=O)=O`, which “viability change, negative = cytotoxic” value is on record?
A: The value was 22.1%.

Q: Which “viability change, negative = cytotoxic” value does the source give for `O=C(O)CCc1nc(-c2ccccc2)c(-c2ccccc2)o1` here?
A: Its value is 3.91%.

Q: With `Cc1ccc(CO)cc1` as the compound, how does the “viability change, negative = cytotoxic” value read?
A: Its value is 7.77% [at 78.8 µM].

Q: For `C=Cc1ccc(S(=O)(=O)O)cc1`, which “viability change, negative = cytotoxic” value is on record?
A: The value was -22.7%.

Q: Which “viability change, negative = cytotoxic” value does the source give for `CC1(C)[C@@H](OC(=O)CCC(=O)O)CC[C@]2(C)[C@H]3C(=O)C=C4[C@@H]5C[C@@](C)(C(=O)O)CC[C@]5(C)CC[C@@]4(C)[C@]3(C)CC[C@@H]12` here?
A: Its value is 0.509%.

Q: With `CC(=O)Nc1cc(S(=O)(=O)O)cc2cc(S(=O)(=O)O)c(N=Nc3ccccc3)c(O)c12` as the compound, how does the “viability change, negative = cytotoxic” value read?
A: Its value is 1.96%.

Q: Which “viability change, negative = cytotoxic” value does the source give for `CCOC(C)=O` here?
A: The value was -10.2% [at 78.8 µM].

Q: With `OC(CCN1CCCC1)(c1ccccc1)C1CCCCC1` (stereo not given) as the compound, how does the “viability change, negative = cytotoxic” value read?
A: Its value is -1.79%.

Q: Which “viability change, negative = cytotoxic” value does the source give for `CCCCOc1ccc(OCCCN2CCOCC2)cc1` here?
A: The value was -5.73%.

Q: With `CC(C)(C)CC(=O)OCC(=O)[C@@]1(O)CC[C@H]2[C@@H]3CCC4=CC(=O)C=C[C@]4(C)[C@H]3[C@@H](O)C[C@@]21C` as the compound, how does the “viability change, negative = cytotoxic” value read?
A: Its value is 0.438%.

Q: With `COC(=O)CCS` as the compound, how does the “viability change, negative = cytotoxic” value read?
A: The value was 15.2%.

Q: For `CC(=O)Oc1ccc([N+](=O)[O-])cc1CCl`, which “viability change, negative = cytotoxic” value is on record?
A: Its value is 0.182%.

Q: For `O=Cc1c2ccccc2c(Cl)c2ccccc12`, which “viability change, negative = cytotoxic” value is on record?
A: The value was -12.5%.

Q: For `O=[N+]([O-])c1ccc(Nc2ccc(Nc3ccccc3)c(S(=O)(=O)O)c2)c([N+](=O)[O-])c1`, which “viability change, negative = cytotoxic” value is on record?
A: Its value is 2.96%.

Q: With `CC(C)C(O)(c1ccc(OC(F)(F)F)cc1)c1cncnc1` (stereo not given) as the compound, how does the “viability change, negative = cytotoxic” value read?
A: Its value is -28.7%.

Q: For `CNC(=O)c1cnn(-c2nc(N)c3ncn([C@@H]4O[C@H](CO)[C@@H](O)[C@H]4O)c3n2)c1`, which “viability change, negative = cytotoxic” value is on record?
A: Its value is -16%.

Q: For `C(=C\c1ccccc1)/c1ccccc1`, which “viability change, negative = cytotoxic” value is on record?
A: The value was 0.582% [at 78.8 µM].

Q: With `c1csc(SSc2cccs2)c1` as the compound, how does the “viability change, negative = cytotoxic” value read?
A: The value was -10.4%.

Q: For `Cc1ccco1`, which “viability change, negative = cytotoxic” value is on record?
A: The value was 3.59%.

Q: Which “viability change, negative = cytotoxic” value does the source give for `C[C@@H](CN(C)C)CN1c2ccccc2Sc2ccccc21` here?
A: Its value is -17.5%.

Q: With `CO/N=C(/C(=O)N[C@@H]1C(=O)N2C(C(=O)O)=C(COC(N)=O)CS[C@H]12)c1ccco1` as the compound, how does the “viability change, negative = cytotoxic” value read?
A: The value was 3.91%.

Q: Which “viability change, negative = cytotoxic” value does the source give for `O=c1[nH]c2ccc(Cl)cc2o1` here?
A: The value was 17%.

Q: Which “viability change, negative = cytotoxic” value does the source give for `CC1(C)S[C@@H]2[C@H](NC(=O)C(c3ccccc3)S(=O)(=O)O)C(=O)N2[C@H]1C(=O)O` (stereo not given in full) here?
A: Its value is 1.63%.

Q: With `CN1CCCC(CC2c3ccccc3Sc3ccccc32)C1` (stereo not given) as the compound, how does the Potency read?
A: The Potency was 21.3 µM (active).

Q: With `Cc1[nH]cnc1CN1CCc2c(c3ccccc3n2C)C1=O` as the compound, how does the “viability change, negative = cytotoxic” value read?
A: The value was 7.83%.
